Experimental data published in the supplement of paper PMC5499739.
The full ranking holds about 16,000 sequences; the median of “Z-score” is about -0.37, and the highest 2% start at about 3.1. The full list was thinned out, with the highest values kept by preference.

The sequences below were run on RBM10 RRM1-ZnF-RRM2 (GST-tagged construct) (assay: RNAcompete 7-mer binding Z-score; higher = stronger binding preference).
How it was run: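 In 1 ml Hepes pH 7.8 buffer with KCl, NaCl, glycerol, DTT, BSA and glutathione Sepharose beads, GST-tagged RBM10 constructs (20 pmol) were incubated for 30 min at 4°C with 1.5 nmol of a designed pool of 241 399 RNAs up to 41 nt. Four 2-min washes at 4°C followed, and bound RNA was detected by microarray hybridisation. Heptamer motif enrichment was expressed as a one-sided Z-score across probes containing each motif.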

| Sequence | RNAcompete 7-mer binding Z-score |
| --- | --- |
| ACAGGGG | 3.19 |
| AACUCGU | -0.861 |
| GCUCGCA | -0.373 |
| UCGGGUG | 1.96 |
| AAGGGCA | 3.44 |
| ACGGUGG | 2.73 |
| UUAGGCC | -0.471 |
| CGGCACA | 0.133 |
| UGAGGCA | 1.31 |
| GUGGGCC | 1.58 |
| CCGAUUG | -0.606 |
| GAGUCCU | -0.453 |
| CAAGGGA | 2.5 |
| GAUAUGC | -0.078 |
| CUAACGA | -0.566 |
| AGGGUCA | 1.51 |
| CCAUUGG | -0.53 |
| GUCGUCC | -0.377 |
| GGGAGUA | 2.34 |
| GGGAGGU | 3.39 |
| AUAAGUU | -0.249 |
| AGUAAGG | 3.47 |
| AAGGUAG | 3.82 |

| Sequence | RNAcompete 7-mer binding Z-score |
| --- | --- |
| UGGGAGU | 1.95 |
| UCUAACC | -0.737 |
| GAGAUGG | 4 |
| GGAAAUC | 0.931 |
| CGGAGGU | 2.46 |
| CCUACGG | -0.446 |
| GGUUAGU | 1.6 |
| UAUUCAA | -0.606 |
| AAAAGGU | 2.52 |
| UUUGAUC | -0.719 |
| GAGGAAA | 2.2 |
| GGAAGGA | 4.61 |
| AAGCAGA | 0.672 |
| CGGGAUG | 2.31 |
| ACUAGGC | -0.235 |
| GGGGUAC | 2.82 |
| AGGGUGC | 2.43 |
| AGGGGUU | 2.42 |
| GGCGGGU | 2.57 |
| ACGGGGA | 2.84 |
| CCGUAUC | -0.876 |
| AAGAUUU | -0.588 |
| UGGAAGG | 3.68 |

| Sequence | RNAcompete 7-mer binding Z-score |
| --- | --- |
| AGGUGAU | 1.62 |
| CUUGGUC | -0.821 |
| UCCAGCC | -0.799 |
| GGCGGGC | 1.97 |
| AAAGGGA | 4.13 |
| UACCCCG | -0.551 |
| AAGGAAU | 2.34 |
| CGGGUCC | 0.723 |
| ACGGCGG | 1.11 |
| CGGUGUA | 0.873 |
| GAGGUGC | 1.65 |
| CCGGCAC | -0.388 |
| UAUGGGU | 2.81 |
| CGUUUGC | -0.766 |
| AGUGGGC | 2.96 |
| CAAAGGA | 1.34 |
| UCGAGUU | -0.482 |
| AGGUAGA | 2.42 |
| GUGGGGA | 4.25 |
| AUUGGGU | 2.74 |
| AUAAGGA | 2.16 |
| GAUGGUA | 2.46 |
| UAUCAAU | -0.46 |

| Sequence | RNAcompete 7-mer binding Z-score |
| --- | --- |
| GUCUAAC | -0.486 |
| UCUGAUC | -0.876 |
| GUGGGCA | 3.48 |
| UUGUGUG | 0.0604 |
| CAGGGUG | 2.84 |
| GAGUAGU | 0.68 |
| UGUGGAA | 1.47 |
| GGAGGUU | 2.23 |
| GUGGGAA | 3.49 |
| AGUUCCU | -0.77 |
| AUGGAGG | 4.33 |
| AUAGGGU | 4.33 |
| GAAAAGG | 4.73 |
| AAUAGGC | 0.924 |
| CGUGGGA | 2.39 |
| GUAGUCU | -0.256 |
| AAAAAUU | -0.435 |
| CUACUAU | -0.657 |
| CGAGGGA | 3.11 |
| CUUUAGG | -0.369 |
| CACUGAG | -0.209 |
| ACAAUCU | -0.795 |
| UAGAGGG | 3.16 |

| Sequence | RNAcompete 7-mer binding Z-score |
| --- | --- |
| CUCGAAG | -0.318 |
| AUGCAUC | -0.362 |
| UUCAAUA | -0.151 |
| UUGAGGG | 3.15 |
| GGUGGUG | 3.25 |
| AAAUGUA | 0.0859 |
| UUCUUAU | -0.744 |
| UGGGGAG | 3.37 |
| GGUAAUU | 0.789 |
| UAGGAGG | 2.94 |
| ACCCAGC | -0.785 |
| UGGAAAG | 2.78 |
| AACAAAG | 0.355 |
| GUGUGGU | 1.87 |
| GCGGGUG | 2.75 |
| GGACUUG | 0.319 |
| UUGGGUG | 3.43 |
| GCGGGAU | 2.38 |
| CCCUCUU | -0.89 |
